Results published in the supplement of paper PMC11732987, “Enantioselective OTUD7B fragment discovery through chemoproteomics screening and high-throughput optimisation” (Communications Chemistry, 2025).

Tests used:
Experiment in all cases: log2 ratio of Biotin-Ahx-Ub-VS probe labelling (fragment/DMSO); higher = less target engagement (more negative = stronger competition), active = hit call of the paper (q ≤ 0.05, log2 ratio ≤ -1)
Conditions in all cases: compound concentration: 200 uM; treatment time: 3 h
USP42 = biological target: T1, USP42 (UniProt Q9H9J4)
T1 sequence (whole entry): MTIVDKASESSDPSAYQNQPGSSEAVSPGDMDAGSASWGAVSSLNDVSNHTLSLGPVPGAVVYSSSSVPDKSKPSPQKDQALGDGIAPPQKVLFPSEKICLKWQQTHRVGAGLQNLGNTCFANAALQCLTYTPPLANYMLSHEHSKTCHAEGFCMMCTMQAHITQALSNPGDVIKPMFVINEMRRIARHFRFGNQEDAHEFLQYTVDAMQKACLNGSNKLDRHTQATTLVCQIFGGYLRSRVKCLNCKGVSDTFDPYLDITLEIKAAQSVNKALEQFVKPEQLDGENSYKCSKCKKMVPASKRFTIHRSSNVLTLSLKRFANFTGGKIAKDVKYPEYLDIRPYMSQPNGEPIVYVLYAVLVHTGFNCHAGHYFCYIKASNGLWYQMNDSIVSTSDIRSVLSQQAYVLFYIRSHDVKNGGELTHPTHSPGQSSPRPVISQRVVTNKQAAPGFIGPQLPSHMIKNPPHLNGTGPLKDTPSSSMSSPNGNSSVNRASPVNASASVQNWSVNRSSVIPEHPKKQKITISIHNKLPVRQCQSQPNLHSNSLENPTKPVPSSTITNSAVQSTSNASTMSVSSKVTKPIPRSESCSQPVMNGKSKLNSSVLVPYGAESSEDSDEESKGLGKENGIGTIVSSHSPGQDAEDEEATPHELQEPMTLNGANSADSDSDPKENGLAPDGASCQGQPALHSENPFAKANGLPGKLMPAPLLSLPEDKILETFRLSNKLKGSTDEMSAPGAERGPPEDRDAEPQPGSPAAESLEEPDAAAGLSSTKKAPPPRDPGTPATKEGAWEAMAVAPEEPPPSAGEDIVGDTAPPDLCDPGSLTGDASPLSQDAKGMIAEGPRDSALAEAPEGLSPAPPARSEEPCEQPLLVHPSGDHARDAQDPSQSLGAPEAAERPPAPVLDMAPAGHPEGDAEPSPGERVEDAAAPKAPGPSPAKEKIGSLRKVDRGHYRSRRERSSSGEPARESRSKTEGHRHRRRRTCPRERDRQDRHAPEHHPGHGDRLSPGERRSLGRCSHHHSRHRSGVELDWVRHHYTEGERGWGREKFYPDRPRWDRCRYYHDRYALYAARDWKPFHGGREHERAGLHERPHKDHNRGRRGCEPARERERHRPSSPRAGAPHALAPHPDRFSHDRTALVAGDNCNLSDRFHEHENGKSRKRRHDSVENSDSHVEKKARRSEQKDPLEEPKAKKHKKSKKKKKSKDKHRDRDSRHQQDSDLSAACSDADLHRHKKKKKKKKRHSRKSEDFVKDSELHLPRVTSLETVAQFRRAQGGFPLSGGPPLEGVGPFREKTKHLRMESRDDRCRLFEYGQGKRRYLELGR
Outline: (§1)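 Labelling with Biotin-Ahx-Ub-VS (0.5 µM final, 1 h) followed a 3 h triplicate treatment of HEK293T lysate (495 µg per sample, Tris/CHAPS/IGEPAL buffer with protease inhibitors) with fragment at 200 µM or vehicle. Labelled DUBs were NeutrAvidin-enriched, digested with LysC and trypsin, and run by diaPASEF LC-MS/MS. The values, average log2 fragment/vehicle ratios by unpaired t-test, come from global-median-normalised Spectronaut label-free quantities. Proteins with ≥2 unique peptides were used.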

USP46 = USP46 (UniProt P62068)
Chain of USP46 (P62068 whole entry): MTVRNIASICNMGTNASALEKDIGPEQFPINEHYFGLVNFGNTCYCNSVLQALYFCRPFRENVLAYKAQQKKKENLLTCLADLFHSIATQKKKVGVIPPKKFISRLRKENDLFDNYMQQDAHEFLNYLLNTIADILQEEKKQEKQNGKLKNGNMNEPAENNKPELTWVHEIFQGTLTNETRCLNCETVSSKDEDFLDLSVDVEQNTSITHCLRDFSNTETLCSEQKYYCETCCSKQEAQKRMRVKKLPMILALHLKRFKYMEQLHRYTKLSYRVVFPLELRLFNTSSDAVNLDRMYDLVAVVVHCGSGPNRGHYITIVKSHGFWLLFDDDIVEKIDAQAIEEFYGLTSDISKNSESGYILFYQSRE
Outline: as §1

USP47 = biological target: T2, USP47 (UniProt Q96K76)
T2 sequence (whole entry): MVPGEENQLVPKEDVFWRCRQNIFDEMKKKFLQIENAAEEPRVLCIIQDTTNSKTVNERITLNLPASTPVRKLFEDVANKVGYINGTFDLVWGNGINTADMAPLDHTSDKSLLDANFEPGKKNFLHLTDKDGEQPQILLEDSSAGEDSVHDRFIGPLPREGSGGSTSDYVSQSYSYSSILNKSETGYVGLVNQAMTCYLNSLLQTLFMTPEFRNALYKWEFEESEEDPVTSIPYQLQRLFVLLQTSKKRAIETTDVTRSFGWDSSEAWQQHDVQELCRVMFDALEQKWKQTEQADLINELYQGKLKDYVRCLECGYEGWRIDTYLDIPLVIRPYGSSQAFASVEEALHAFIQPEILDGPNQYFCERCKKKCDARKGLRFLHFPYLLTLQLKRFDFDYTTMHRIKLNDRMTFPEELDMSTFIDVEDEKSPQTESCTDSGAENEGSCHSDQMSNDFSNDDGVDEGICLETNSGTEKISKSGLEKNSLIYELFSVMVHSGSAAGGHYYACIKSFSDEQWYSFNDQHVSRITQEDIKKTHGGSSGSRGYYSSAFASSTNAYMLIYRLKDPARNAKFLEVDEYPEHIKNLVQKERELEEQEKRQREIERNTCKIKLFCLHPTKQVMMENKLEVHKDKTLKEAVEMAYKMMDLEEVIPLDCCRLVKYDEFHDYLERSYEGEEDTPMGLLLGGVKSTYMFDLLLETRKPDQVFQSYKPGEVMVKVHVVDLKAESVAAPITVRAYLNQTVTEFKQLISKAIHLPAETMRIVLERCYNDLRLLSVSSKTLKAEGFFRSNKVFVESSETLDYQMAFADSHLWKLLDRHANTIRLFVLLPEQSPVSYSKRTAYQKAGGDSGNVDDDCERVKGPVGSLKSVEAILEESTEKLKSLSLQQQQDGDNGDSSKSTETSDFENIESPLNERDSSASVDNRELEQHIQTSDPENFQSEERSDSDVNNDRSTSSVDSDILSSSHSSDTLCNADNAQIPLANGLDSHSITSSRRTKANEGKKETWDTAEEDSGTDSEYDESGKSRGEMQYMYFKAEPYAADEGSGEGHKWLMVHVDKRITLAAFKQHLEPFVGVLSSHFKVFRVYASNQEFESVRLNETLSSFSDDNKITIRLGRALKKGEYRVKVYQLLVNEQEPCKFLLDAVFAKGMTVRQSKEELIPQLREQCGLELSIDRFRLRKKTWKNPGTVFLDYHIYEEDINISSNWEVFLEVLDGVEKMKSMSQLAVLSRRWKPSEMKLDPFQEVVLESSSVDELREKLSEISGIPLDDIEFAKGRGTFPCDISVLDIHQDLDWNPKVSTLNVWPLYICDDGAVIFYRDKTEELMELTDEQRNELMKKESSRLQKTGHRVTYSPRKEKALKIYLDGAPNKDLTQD
Outline: as §1

USP48 = biological target: T3, USP48 (UniProt Q86UV5)
T3 sequence (whole entry): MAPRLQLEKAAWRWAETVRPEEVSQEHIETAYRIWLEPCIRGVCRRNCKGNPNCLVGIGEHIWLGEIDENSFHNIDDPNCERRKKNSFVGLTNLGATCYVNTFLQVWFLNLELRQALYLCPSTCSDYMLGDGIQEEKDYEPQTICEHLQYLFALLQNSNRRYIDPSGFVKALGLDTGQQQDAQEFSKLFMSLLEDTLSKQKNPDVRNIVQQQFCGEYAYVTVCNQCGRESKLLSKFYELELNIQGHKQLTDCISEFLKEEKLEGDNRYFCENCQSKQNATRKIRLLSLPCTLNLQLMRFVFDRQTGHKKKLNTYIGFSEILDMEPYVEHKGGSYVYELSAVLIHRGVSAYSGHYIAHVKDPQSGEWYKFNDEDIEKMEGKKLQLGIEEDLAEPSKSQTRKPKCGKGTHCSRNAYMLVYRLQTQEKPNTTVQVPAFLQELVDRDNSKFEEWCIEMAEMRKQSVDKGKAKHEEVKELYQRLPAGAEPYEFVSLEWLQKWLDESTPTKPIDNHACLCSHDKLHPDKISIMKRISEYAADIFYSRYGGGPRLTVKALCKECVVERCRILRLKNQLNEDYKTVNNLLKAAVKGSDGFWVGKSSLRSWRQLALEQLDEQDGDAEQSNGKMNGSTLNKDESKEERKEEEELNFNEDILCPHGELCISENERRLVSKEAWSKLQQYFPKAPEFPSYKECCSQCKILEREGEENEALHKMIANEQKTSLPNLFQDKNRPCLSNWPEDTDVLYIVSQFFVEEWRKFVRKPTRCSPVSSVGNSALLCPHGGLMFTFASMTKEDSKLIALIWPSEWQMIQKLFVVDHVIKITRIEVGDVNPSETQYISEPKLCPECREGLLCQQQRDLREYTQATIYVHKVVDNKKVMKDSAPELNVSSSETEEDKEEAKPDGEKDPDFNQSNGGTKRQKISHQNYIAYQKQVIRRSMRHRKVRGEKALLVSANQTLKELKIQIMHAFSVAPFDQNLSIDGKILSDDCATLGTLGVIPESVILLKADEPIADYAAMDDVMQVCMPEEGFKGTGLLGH
Outline: as §1

USP5 = biological target: T4, USP5 (UniProt P45974)
T4 sequence (whole entry): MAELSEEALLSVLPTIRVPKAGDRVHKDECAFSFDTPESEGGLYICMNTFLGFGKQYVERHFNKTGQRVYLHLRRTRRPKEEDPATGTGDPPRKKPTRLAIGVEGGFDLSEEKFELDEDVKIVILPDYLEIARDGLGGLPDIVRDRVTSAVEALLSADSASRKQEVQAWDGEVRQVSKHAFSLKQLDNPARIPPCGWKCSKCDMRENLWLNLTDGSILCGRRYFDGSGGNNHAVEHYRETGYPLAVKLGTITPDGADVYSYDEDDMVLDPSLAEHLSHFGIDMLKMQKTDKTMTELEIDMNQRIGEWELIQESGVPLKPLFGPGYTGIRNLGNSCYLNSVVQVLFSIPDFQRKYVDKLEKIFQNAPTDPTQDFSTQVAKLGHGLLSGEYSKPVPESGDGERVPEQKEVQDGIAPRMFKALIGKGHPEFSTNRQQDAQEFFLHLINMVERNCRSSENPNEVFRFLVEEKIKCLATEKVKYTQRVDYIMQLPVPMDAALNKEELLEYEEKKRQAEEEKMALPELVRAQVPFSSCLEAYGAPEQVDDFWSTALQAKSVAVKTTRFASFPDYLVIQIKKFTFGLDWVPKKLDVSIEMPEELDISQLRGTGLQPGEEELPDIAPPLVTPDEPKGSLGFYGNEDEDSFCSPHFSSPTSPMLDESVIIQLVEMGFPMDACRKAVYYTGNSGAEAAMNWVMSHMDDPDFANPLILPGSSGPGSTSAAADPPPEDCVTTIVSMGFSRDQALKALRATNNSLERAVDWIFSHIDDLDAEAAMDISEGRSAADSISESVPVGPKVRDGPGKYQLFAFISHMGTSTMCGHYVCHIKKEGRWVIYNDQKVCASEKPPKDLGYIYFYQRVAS
Outline: as §1

USP54 = USP54 (UniProt Q70EL1)
Chain of USP54 (Q70EL1 whole entry): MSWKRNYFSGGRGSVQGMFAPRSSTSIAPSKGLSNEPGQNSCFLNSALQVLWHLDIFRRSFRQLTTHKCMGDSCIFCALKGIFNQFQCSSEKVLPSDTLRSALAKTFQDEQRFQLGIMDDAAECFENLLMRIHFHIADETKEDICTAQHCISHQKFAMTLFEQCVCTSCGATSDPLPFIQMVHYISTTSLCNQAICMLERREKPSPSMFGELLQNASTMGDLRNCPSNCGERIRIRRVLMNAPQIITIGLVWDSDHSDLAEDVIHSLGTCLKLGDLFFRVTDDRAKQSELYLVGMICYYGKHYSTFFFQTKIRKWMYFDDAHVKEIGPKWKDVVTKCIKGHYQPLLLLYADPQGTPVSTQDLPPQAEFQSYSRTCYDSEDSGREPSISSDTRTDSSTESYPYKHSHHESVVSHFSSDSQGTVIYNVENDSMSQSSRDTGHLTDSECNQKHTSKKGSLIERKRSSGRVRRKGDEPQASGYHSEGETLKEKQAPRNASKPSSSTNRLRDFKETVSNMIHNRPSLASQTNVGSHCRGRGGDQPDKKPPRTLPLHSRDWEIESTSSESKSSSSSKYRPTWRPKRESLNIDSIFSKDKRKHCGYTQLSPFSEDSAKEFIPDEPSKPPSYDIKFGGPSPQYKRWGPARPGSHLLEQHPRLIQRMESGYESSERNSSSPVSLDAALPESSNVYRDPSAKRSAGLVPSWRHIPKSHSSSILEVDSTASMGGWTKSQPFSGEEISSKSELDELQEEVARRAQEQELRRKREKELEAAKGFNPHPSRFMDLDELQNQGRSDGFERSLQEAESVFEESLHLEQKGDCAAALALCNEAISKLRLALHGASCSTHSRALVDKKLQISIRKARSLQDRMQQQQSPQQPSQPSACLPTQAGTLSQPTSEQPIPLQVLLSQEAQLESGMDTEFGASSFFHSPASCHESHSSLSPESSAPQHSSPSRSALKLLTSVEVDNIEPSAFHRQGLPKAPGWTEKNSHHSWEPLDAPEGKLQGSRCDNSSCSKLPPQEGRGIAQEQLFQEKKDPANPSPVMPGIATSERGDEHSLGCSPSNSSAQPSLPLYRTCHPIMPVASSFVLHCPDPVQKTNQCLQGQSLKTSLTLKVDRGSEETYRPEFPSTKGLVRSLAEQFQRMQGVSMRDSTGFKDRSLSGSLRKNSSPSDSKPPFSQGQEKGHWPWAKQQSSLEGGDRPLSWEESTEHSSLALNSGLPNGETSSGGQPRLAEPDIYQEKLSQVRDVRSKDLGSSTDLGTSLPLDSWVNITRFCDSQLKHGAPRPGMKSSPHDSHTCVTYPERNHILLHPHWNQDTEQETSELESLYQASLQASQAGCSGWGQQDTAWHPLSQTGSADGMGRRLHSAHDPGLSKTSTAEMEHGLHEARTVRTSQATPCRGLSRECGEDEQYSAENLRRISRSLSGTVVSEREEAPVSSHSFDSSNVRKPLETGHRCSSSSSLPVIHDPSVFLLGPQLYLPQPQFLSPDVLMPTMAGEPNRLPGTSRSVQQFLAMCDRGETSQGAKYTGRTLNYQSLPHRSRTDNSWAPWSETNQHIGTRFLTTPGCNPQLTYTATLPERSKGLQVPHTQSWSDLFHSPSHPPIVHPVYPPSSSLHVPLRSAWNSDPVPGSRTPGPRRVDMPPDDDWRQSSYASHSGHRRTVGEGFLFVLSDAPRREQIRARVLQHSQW
Outline: as §1

USP7 = USP7 (UniProt Q93009)
Outline: as §1

USP8 = biological target: T5, USP8 (UniProt P40818)
T5 sequence (whole entry): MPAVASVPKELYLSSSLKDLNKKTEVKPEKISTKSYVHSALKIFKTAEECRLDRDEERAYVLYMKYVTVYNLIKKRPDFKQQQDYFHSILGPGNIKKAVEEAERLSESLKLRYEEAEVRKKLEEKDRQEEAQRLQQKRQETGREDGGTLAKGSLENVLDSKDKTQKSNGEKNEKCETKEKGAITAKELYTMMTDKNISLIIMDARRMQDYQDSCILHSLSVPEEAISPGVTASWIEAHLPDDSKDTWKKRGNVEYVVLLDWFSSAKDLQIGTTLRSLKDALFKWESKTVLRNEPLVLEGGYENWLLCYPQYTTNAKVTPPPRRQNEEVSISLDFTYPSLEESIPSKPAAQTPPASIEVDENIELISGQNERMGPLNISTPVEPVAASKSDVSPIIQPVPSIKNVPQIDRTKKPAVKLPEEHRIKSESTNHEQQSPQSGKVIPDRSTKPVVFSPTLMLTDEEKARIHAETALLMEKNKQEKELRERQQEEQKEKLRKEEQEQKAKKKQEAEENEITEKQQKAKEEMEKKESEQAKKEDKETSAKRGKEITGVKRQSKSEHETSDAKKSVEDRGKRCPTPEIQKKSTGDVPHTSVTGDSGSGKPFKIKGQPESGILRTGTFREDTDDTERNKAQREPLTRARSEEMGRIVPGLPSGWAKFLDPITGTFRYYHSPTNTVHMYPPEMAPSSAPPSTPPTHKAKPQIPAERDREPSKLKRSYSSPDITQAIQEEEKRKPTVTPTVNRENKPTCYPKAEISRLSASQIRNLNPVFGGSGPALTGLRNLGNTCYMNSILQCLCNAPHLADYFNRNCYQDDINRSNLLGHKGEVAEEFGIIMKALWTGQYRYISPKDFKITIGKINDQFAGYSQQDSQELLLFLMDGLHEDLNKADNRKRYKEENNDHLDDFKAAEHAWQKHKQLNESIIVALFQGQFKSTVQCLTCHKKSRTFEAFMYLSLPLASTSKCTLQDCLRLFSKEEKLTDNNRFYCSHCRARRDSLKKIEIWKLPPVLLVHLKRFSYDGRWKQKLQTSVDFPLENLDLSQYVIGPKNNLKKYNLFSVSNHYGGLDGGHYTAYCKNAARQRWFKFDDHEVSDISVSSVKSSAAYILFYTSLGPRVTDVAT
Outline: as §1

USP9X = USP9X (UniProt Q93008)
Chain of USP9X (Q93008 whole entry): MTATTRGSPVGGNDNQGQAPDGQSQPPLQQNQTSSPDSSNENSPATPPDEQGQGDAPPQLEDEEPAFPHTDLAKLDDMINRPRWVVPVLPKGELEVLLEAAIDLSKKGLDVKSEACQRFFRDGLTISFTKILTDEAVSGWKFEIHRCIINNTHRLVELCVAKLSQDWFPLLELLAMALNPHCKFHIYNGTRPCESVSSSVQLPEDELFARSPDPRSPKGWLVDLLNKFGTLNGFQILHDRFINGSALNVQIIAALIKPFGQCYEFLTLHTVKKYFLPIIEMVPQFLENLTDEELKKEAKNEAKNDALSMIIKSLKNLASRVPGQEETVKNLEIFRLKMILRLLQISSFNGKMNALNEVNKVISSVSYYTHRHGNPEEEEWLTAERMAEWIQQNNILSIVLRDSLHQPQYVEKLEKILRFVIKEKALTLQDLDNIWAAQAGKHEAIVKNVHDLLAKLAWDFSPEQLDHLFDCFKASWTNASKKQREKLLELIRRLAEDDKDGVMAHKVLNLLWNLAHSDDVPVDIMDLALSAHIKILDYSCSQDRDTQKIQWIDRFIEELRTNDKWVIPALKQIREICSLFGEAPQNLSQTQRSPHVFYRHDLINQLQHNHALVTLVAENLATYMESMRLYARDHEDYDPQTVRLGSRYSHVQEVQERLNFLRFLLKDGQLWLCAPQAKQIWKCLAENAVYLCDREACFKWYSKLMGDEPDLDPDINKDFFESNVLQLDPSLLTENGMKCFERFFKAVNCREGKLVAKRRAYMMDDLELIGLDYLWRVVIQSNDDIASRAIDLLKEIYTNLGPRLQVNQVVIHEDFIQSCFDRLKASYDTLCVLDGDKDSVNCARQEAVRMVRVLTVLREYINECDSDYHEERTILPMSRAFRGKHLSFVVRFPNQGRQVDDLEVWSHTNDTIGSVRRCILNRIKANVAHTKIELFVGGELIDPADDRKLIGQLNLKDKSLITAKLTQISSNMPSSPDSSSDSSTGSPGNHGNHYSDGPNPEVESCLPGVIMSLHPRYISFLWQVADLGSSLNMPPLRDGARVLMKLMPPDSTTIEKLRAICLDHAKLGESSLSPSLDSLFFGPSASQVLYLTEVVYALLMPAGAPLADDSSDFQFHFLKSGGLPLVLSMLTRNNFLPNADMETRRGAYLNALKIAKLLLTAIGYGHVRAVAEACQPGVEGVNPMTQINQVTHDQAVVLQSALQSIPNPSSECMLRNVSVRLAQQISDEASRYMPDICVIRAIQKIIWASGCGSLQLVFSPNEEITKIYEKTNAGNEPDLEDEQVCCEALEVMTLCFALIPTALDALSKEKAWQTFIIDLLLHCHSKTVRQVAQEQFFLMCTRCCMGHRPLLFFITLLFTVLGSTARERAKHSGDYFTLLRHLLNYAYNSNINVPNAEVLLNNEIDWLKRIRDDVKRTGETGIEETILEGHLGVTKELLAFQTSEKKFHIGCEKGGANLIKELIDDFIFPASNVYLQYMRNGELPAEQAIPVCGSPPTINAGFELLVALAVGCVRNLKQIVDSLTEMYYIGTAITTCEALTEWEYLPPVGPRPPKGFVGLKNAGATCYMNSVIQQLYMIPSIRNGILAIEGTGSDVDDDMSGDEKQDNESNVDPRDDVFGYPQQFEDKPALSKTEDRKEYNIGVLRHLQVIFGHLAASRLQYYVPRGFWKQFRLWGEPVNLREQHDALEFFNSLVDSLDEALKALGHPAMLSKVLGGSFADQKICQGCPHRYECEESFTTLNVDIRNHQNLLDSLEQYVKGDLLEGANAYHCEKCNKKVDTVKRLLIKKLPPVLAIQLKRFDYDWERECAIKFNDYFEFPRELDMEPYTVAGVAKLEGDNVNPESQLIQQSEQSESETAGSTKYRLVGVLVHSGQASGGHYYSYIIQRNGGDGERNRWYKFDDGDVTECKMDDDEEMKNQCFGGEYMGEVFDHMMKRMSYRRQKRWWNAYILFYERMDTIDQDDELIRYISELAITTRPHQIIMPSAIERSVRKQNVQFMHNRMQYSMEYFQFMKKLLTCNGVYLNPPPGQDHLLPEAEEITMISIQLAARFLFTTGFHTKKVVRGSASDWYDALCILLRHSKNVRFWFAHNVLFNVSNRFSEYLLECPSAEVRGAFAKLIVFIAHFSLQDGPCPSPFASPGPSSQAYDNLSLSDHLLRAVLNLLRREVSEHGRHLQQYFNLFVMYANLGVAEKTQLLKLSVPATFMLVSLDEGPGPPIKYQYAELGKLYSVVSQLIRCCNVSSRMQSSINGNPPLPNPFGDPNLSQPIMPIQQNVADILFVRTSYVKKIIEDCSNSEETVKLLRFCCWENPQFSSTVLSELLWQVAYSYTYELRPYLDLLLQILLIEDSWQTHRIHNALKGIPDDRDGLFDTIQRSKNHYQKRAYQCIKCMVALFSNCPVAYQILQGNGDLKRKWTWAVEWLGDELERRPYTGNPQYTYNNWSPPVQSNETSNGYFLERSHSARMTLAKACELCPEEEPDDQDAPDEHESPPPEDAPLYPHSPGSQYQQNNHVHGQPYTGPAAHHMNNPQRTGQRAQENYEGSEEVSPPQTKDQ
Outline: as §1

UniProt O00487 = biological target: UniProt O00487
Chain of UniProt O00487 (O00487 whole entry): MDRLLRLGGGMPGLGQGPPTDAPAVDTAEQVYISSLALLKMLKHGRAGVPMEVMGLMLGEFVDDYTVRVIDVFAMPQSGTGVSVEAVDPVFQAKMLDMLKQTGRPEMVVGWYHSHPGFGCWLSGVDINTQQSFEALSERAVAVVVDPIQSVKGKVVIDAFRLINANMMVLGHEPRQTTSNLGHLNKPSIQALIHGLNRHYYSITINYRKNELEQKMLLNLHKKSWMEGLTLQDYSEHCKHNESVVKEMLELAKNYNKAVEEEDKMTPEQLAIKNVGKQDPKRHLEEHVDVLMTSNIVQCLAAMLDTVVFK
Outline: as §1

Measured: log2 ratio of Biotin-Ahx-Ub-VS probe labelling

COCC[C@@H](NC(=O)CCl)c1ccccc1
inactive: USP42 0.331 | USP46 0.164 | USP47 -0.122 | USP48 -0.261 | USP5 0.0242 | USP54 0.235 | USP7 -0.0296 | USP8 -0.0978 | USP9X -0.0244 | UniProt O00487 -0.0153
